{
  "source": "PubChem BioAssay AID720541",
  "about": "(National Center for Advancing Translational Sciences (NCATS), 2013)",
  "note": "Screen size: about 1,300 compounds; about 420 (32%) were called active. Not shown: some 32% with an inconclusive outcome. The list shows a part of the results. A number with no mark means an inactive call. Calls follow the shape of the dose curve; as a rule, active = well fitted inhibition curve with a large enough effect; inconclusive = small, poorly fitted or top-dose-only effect; inactive = no such curve, though single readings can be large or run the other way. % is scaled to controls: 0 for no effect and ±100 for the full control effect; potency is read from the fitted curve at half-maximal effect.",
  "data": [
    {"target": "C-terminal-binding protein 1 (Homo sapiens) (UniProt Q13363)", "test": "qHTS for Inhibitors of the Phosphatase Activity of Eya2: Carboxyl-terminal binding protein (CtBP) Counterscreen for Cherry-picked Compounds; also: nearly all actives have a fitted effect of over 65% in size", "conditions": "purified protein-protein binding, AlphaScreen, 3 h; series mostly up to 46.1 µM; activity change, negative = inhibition: at the top concentration", "procedure,_shortened": "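Cherry-picked compounds (final 2.5 nM–46 uM) were incubated 2 h at RT with 25 nM CtBP-6xHIS and 25 nM GST-E1A. Alpha beads (20 ug/mL) were then added for 1 h, light-protected; DMSO and E1A peptide inhibitor wells set the normalization.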", "units": {"activity change, negative = inhibition": "%"}, "values": [
      {"smiles": "COc1ccc(CC(=O)Nc2cccc(Cl)c2C)cc1S(=O)(=O)N1CCOCC1", "activity change, negative = inhibition": -0.0315},
      {"smiles": "CN1C(=O)NC(c2ccccc2)(C(F)(F)F)S/C1=C(/C#N)c1nnc(N2CCOCC2)n1-c1ccccc1", "note": "(centres undefined)", "activity change, negative = inhibition": -19},
      {"smiles": "COc1ccc(S(=O)(=O)N2CCN(C(=O)c3cc4c(s3)CCC4)CC2)cc1", "activity change, negative = inhibition": -5.73},
      {"smiles": "COc1ccccc1-n1c(SCC(=O)Nc2cc(C)on2)nc2c(c1=O)SCC2", "activity change, negative = inhibition": -4.85},
      {"smiles": "CCOc1ccc(S(=O)(=O)N2CCN(C)CC2)cc1NC(=O)c1ccccc1F", "Potency": "7.57 µM (active)"},
      {"smiles": "Cc1ccc(C(=O)N/C(=C\\c2ccco2)C(=O)NCCCn2ccnc2)cc1", "Potency": "3.79 µM (active)"},
      {"smiles": "COc1ccccc1OCc1ccc(C(=O)Nc2cc(OC)c(OC)c(OC)c2)o1", "activity change, negative = inhibition": -26.1},
      {"smiles": "CCOC(=O)Cc1nnc(NC(=O)C(CC)Sc2nnc3c4ccccc4n(C)c3n2)s1", "note": "(centres undefined)", "Potency": "13.5 µM (active)"},
      {"smiles": "COc1ccc(CCNc2nc(-c3ccccn3)cs2)cc1OC", "Potency": "7.57 µM (active)"},
      {"smiles": "O=C(Oc1ccc(C(=S)N2CCCCC2)cc1)c1ccccc1F", "activity change, negative = inhibition": -20.3},
      {"smiles": "Cc1ccc(OCCSc2nc3ccccc3n2CCC(=O)O)c(C(C)C)c1", "activity change, negative = inhibition": 0.945},
      {"smiles": "Cc1cc(Nc2ccc([N+](=O)[O-])cc2)c2ccccc2n1", "activity change, negative = inhibition": -2.71},
      {"smiles": "CCCCc1cc(=O)oc2cc(OCC(=O)N3CCC(C(=O)O)(c4ccccc4)CC3)ccc12", "activity change, negative = inhibition": -36.1},
      {"smiles": "COc1ccccc1NC(=O)c1ccc(NC(=O)Cc2n[nH]c(=O)c3ccccc23)cc1", "activity change, negative = inhibition": 6.99},
      {"smiles": "Cn1c(=O)c2cc(S(=O)(=O)Nc3cccc(F)c3)ccc2n(C)c1=O", "activity change, negative = inhibition": -14.5},
      {"smiles": "COc1ccc(-n2nc(C)cc2Nc2ccccc2C(=O)O)cc1", "Potency": "7.57 µM (active)"},
      {"smiles": "Cc1nc(-n2[nH]c3c(c2=O)CCCC3)[nH]c(=O)c1Cc1ccccc1", "Potency": "13.5 µM (active)"},
      {"smiles": "Cc1sc2nc3ccc(N4CCCCC4)nn3c(=O)c2c1C", "Potency": "13.5 µM (active)"},
      {"smiles": "O=c1cc(Nc2ccc3c(c2)OCO3)[nH]c(=O)n1-c1ccc(Br)cc1", "activity change, negative = inhibition": -29.6},
      {"smiles": "Cc1ccc(CNC(=O)c2ccc(-n3cccc3)cc2)cc1", "activity change, negative = inhibition": 2.52},
      {"smiles": "O=C(CCCl)Nc1cccc2cccnc12", "Potency": "8.49 µM (active)"},
      {"smiles": "CCN(CC)C(=O)c1ccc(O)c(OC)c1", "activity change, negative = inhibition": 10},
      {"smiles": "COc1ccc2nc(NC(=S)NC(=O)c3ccco3)sc2c1", "activity change, negative = inhibition": -10.3},
      {"smiles": "CCOc1ccc(CCN2C(=O)C(=O)N([C@@H](Cc3ccccc3)CN3CCC[C@H]3CN3C(=O)C(=O)NC[C@@H]3Cc3ccccc3)C[C@@H]2Cc2ccccc2)cc1", "activity change, negative = inhibition": -22.9},
      {"smiles": "CCOC(=O)C1=C(COC(=O)CCOc2ccccc2)NC(=O)NC1C", "note": "(centres undefined)", "activity change, negative = inhibition": 4.16},
      {"smiles": "CCOc1ccc2c(c1)-c1c(ssc1=S)C(C)(C)N2C(=O)CSC1=NCCS1", "Potency": "15.1 µM (active)"},
      {"smiles": "CCOC(=O)N1CCN(S(=O)(=O)c2ccc(C(=O)NNc3nc4c(C)cc(C)cc4s3)cc2)CC1", "activity change, negative = inhibition": -22.9},
      {"smiles": "O=C1c2cccc(Sc3ccccc3)c2C(=O)c2c(Sc3ccccc3)cccc21", "Potency": "3.79 µM (active)"},
      {"smiles": "O=C(C1CCN(c2nnc(-n3cccc3)s2)CC1)N1CCOCC1", "activity change, negative = inhibition": 3.78},
      {"smiles": "Cc1ccccc1-c1cnc(C(O)c2c(C)cccc2C)[nH]1", "note": "(centres undefined)", "activity change, negative = inhibition": -9.32},
      {"smiles": "COc1ccc(CNC(=O)C2CCN(S(=O)(=O)c3ccc4nc5c(c(C(=O)O)c4c3)CCCC5)CC2)cc1", "Potency": "12 µM (active)"},
      {"smiles": "CC(=O)Oc1cccc2c1C(=O)C1CC=CC(OC(C)=O)C1C2=O", "note": "(centres undefined)", "Potency": "9.53 µM (active)"},
      {"smiles": "CC(=O)Nc1ccc(S(=O)(=O)N2C3CCCC2CC(NC(=O)C2CCCCC2)C3)cc1", "note": "(centres undefined)", "activity change, negative = inhibition": 1.48},
      {"smiles": "CCN1C(=O)c2cccc3c(S(=O)(=O)N(C(C)=O)c4ccc(OC(C)=O)cc4)ccc1c23", "Potency": "12 µM (active)"},
      {"smiles": "CN(C)c1ccc(-c2ccnc3c2CC(C)(C(=O)NCCC(F)(F)F)O3)cc1", "note": "(centres undefined)", "activity change, negative = inhibition": -19.4},
      {"smiles": "COc1ccc(/C=C/C(=O)Nc2ccc3nc4n(c(=O)c3c2)CCCC4)cc1", "activity change, negative = inhibition": -17.7},
      {"smiles": "O=C(Nc1ccccc1)C(Cl)C(=O)c1ccccc1", "note": "(centres undefined)", "activity change, negative = inhibition": -7.71},
      {"smiles": "CC(C)Cc1nc2oc3c(=O)[nH]cnc3c2c2c1CCC2", "Potency": "15.1 µM (active)"},
      {"smiles": "CC1(C)CC(=O)C(C2C3=C(CC(C)(C)CC3=O)Oc3c(Br)cc(Br)cc32)=C(O)C1", "note": "(centres undefined)", "Potency": "4.78 µM (active)"},
      {"smiles": "COc1ccc(NC(=O)CSc2ccc(-c3ccccn3)nn2)cc1OC", "Potency": "3.79 µM (active)"},
      {"smiles": "COc1ccc(N2CCN(C(c3cccs3)C(C)NC(=O)c3ccc4c(c3)OCO4)CC2)cc1", "note": "(centres undefined)", "activity change, negative = inhibition": 56},
      {"smiles": "O=C(CSc1ccc2nnc(-c3ccccn3)n2n1)Nc1ccccc1F", "Potency": "7.57 µM (active)"},
      {"smiles": "O=C(CSc1ccc(-c2ccccn2)nn1)N1CCCCC1", "Potency": "7.57 µM (active)"},
      {"smiles": "O=S(=O)(c1ccc(Cl)s1)N1CCc2ccccc2C1", "activity change, negative = inhibition": 65.2},
      {"smiles": "COc1cc(CNC(=O)Nc2nc(C(N)c3ccccc3)cs2)cc(OC)c1OC", "note": "(centres undefined)", "Potency": "13.5 µM (active)"},
      {"smiles": "N#C/C(=C\\c1ccc(OC(=O)c2ccc(Cl)s2)cc1)c1nc2ccccc2[nH]1", "activity change, negative = inhibition": 8.82},
      {"smiles": "COc1cccc(N2CCN(c3ccc4nnc(CCC(=O)Nc5cccc(C(C)=O)c5)n4n3)CC2)c1", "activity change, negative = inhibition": 13.8},
      {"smiles": "COc1ccc(NC(=O)/C(C#N)=C/c2ccc(-c3ccc(Cl)c(C(=O)O)c3)o2)cc1", "Potency": "19 µM (active)"},
      {"smiles": "NCC(=O)Nc1ccc(Cl)cc1C(=O)c1ccc[nH]1", "activity change, negative = inhibition": -8.63}
    ]}
  ]
}
